Assay results as given in PubChem BioAssay AID686952 (The Scripps Research Institute Molecular Screening Center, 2013).
About 2,600 (81%) of roughly 3,200 compounds were called active.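 Rule for the calls: active = activation above the all-compound mean plus 3 SD, ignoring values outside control-based bounds (cut at about 4.8% in these data); inactive = the rest.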 So high a share suggests a set chosen from earlier hits. Not all results are given here.

Test: apparent activators from fluorescence artefacts, no enzyme – biochemical, fluorescence intensity, high throughput, artefact control for kallikrein-7 zymogen activator project (AID 686952);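 note: value is the 4 h activation minus the activation read at time zero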
Conditions: EDANS-DABCYL substrate fluorescence interference, 4 h, at 7 µM, stronger effect = higher value, solvent 0%, active enzyme control 100%
In the case of `CCc1ccc(-c2cc(C(=O)NCc3ccco3)c3ccccc3n2)s1`, the activation is reported as 73.9% (active). With `Cc1cccn2c(=O)c3cc(C(=O)NCCN4CCOCC4)c(=N)n(Cc4cccnc4)c3nc12` the activation was 18.1% (active). With `Cc1ccc2nc3c(cc(C(=O)NCCc4ccccc4)c(=N)n3CC3CCCO3)c(=O)n2c1` (configuration not stated) the activation was -37.3% (inactive). For `c1ccc(-c2cn3cccnc3n2)cc1`, the activation was 72.3% (active). For `CCN1CCCC1CNC(=O)c1cc2cc(OC)c(OC)cc2[nH]1` (configuration not stated), the activation was 22.6% (active). For `COc1cc(C(=O)N2C(=O)c3cccc(N)c3C2=O)cc(OC)c1OC`, the activation was 122% (active). For `COC(=O)c1ccc(C2C3=C(Nc4nnnn42)c2ccccc2OC3)cc1` (configuration not stated), the activation was 4.8% (active). For `CCN1CCN(C(=O)Cn2nc(C)n3c(cc4c(OC)cccc43)c2=O)CC1`, the activation was 29.8% (active). With `CN1c2ccccc2-c2nc3ccccc3n2C1c1ccco1` (configuration not stated) the activation was 11.9% (active). In the case of `CN(CCc1ccccn1)S(=O)(=O)c1ccc2c3c(cccc13)C(=O)N2`, the activation is reported as 71.8% (active). For `Nc1ccc2nn(-c3ccc(Cl)cc3)nc2c1`, the activation was 62.1% (active). With `Cc1ccsc1-c1cc(C(=O)O)c2c(ccc3ccccc32)n1` the activation was 21.4% (active). With `CNc1cncc(-c2cccc(C(=O)N3CCOCC3)c2)n1` the activation was 37.5% (active). In the case of `COCc1cc(=O)oc2cc(NS(=O)(=O)c3ccc(C)cc3)ccc12`, the activation is reported as 70.4% (active). In the case of `CC(C)(C)OC(=O)c1c(N)n(CCCN2CCCC2=O)c2nc3ccccc3nc12`, the activation is reported as 80.7% (active). In the case of `CN(C(=O)COc1ccccc1)c1nnc(-c2ccncc2)s1`, the activation is reported as 107% (active). For `Nc1ccccc1-c1nc2ccncc2[nH]1`, the activation was 5.73% (active). With `COc1ccc(-c2cc(C(=O)n3cnc4ccccc43)c3ccccc3n2)cc1` the activation was 53.3% (active). In the case of `CN(C)CCN1CCN(c2cc(-c3cccc(Cl)c3)nc3ccnn23)CC1`, the activation is reported as -1.14% (inactive). With `COc1ccc(-c2cn3cccnc3n2)cc1` the activation was 79.8% (active). For `CC(C)Cc1nc(Nc2ccc(S(=O)(=O)N3CCCC3)cc2)c2nnn(Cc3ccccc3)c2n1`, the activation was 38.6% (active). With `C[C@@H]1C(c2ccc(F)cc2)=NN(c2ccc(Br)cc2)[C@H]1C(=O)N1CCOC1=O` the activation was 26.5% (active). For `O=c1oc2c(CN3CCCCC3)c(O)ccc2c2c1CCCCC2`, the activation was 68.6% (active). In the case of `COC(=O)c1cnn2c(C(F)(F)F)cc(-c3ccco3)nc12`, the activation is reported as 35.9% (active). For `COc1ccc2nc(-c3ccccn3)ccc2c1`, the activation was 4.08% (active). In the case of `CCC1=C(C(=O)OC)C(c2cc(OC)ccc2OC)C(C#N)=C(N)O1` (configuration not stated), the activation is reported as 32.6% (active). For `CCOCCCNC(=O)c1cc2c(=O)n3ccccc3nc2s1`, the activation was 68.6% (active). For `O=C(OC1CCOC1=O)c1ccc(-c2nc3ccccc3s2)s1` (configuration not stated), the activation was 13.6% (active). In the case of `CCN(CC)CCCNC(=O)c1cc2c(=O)[nH]c3ccc(C)cc3c2s1`, the activation is reported as 12.5% (active). With `Cc1nc2ccc(N)nc2nc1C` the activation was 59.7% (active). For `FC(F)(F)Oc1ccc(-c2cn3cccnc3n2)cc1`, the activation was 36.4% (active). With `COCC(C)OC(=O)c1c(N)n(CCCN2CCOCC2)c2nc3ccccc3nc12` (configuration not stated) the activation was 19% (active). In the case of `COc1ccc(CNC(=O)COC(=O)C2=Cc3ccccc3OC2)cc1`, the activation is reported as 11.3% (active). In the case of `COc1ccc2nc(Nc3nc4cc5c(cc4s3)OCCO5)sc2c1`, the activation is reported as -11.5% (inactive). For `O=c1c(-c2ccccc2)coc2c(CN3CCOCC3)c(O)ccc12`, the activation was 15.3% (active). With `Cc1cc(=O)oc2c3c(cc(OCC(=O)NCCC(=O)N[C@@H](C)C(=O)O)c12)OC(C)(C)CC3` the activation was 65.1% (active). In the case of `COc1cccc(OCc2cc(/C=N/NC(=O)c3nc(Cl)c(Cl)c(N)c3Cl)ccc2OC)c1`, the activation is reported as 59.5% (active). With `CCOc1ccc(N2C(=O)CC(N(O)c3ccccc3)C2=O)cc1` (configuration not stated) the activation was 188% (active). For `COc1cccc(NC(=O)CN(C)C(=O)/C=C/c2cc(OC)ccc2OC)c1`, the activation was -114% (inactive). With `Cc1c(C)c2c(OCC(=O)N[C@@H](C(=O)O)c3ccccc3)cc3c(c2oc1=O)CCC(C)(C)O3` the activation was 49.4% (active). For `CCOc1ccc(-n2c(SCC(=O)Nc3cc(C)c(NC(=O)c4ccccc4)cc3OC)nnc2-c2cccs2)cc1`, the activation was 19.4% (active). With `O=C(Oc1c(-c2ccco2)oc2ccccc2c1=O)c1cccnc1` the activation was 18.8% (active).
